# In PubChem BioAssay (EPA / NIEHS):
# Results filed as inconclusive are left out. Calls of active or inactive are those of the source. Rule for the calls, unless noted: active = hit-call score of the fitted dose curve at least 0.9, where 1 is the maximum; inactive = score below 0.9.
# Legend:
# [1] = ACEA_ER_80hr: ACEA Biosciences xCELLigence Real-Time Cell Analysis on Estrogen Receptor Agonism for Proliferation (AID 2282667; active = hit-call score of the fitted dose curve at least 0.9, where 1 is the maximum); conditions: T47D proliferation, impedance (xCELLigence), 80 h
# Method in brief: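 Real-time electrical impedance tracked growth of the human breast line T47D, with the 80 h post-dosing value used. Dosing spanned eight 1:4 steps down from a 100 uM final top concentration, run in duplicate.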
# [2] = APR_HepG2_CellCycleArrest_24hr: Apredica 24-hour HepG2 Assay for Cell Cycle Arrest (AID 2282905); conditions: imaging, actives raise or lower the signal;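 note: cell cycle arrest scored as ratio of 2N to 4N nuclear DNA content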
# Method in brief: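 HepG2 cells were exposed to compounds at 0.39–200 uM (ten concentrations, duplicate) in 0.5% v/v DMSO for 24 hr. After formaldehyde fixation and Triton permeabilization, Hoechst 33342-stained nuclei were imaged at 20x; DNA content was quantified, with bidirectional fitting against DMSO.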
# [3] = APR_HepG2_NuclearSize_24hr: Apredica 24-hour HepG2 Assay for Nuclear Size (AID 2282907); conditions: high-content imaging, actives raise or lower the signal
# Method in brief: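 HepG2 human liver cells were exposed for 24 hr to compounds at 0.39–200 uM (ten concentrations, duplicate) in 0.5% v/v DMSO. They were then formaldehyde-fixed, Triton-permeabilized and Hoechst 33342-stained, and nuclear diameter was imaged at 20x. Bidirectional fits were made against DMSO.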
# [4] = APR_HepG2_CellLoss_24hr: Apredica 24-hour HepG2 Assay for Cell Loss (AID 2282908); conditions: high-content imaging
# Method in brief: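 Compounds were tested at 0.39–200 uM in duplicate with 0.5% v/v DMSO final. Cells were then fixed in 3.7% formaldehyde, Hoechst 33342 nuclei were imaged at 20x by HCS, and cell number was fitted bidirectionally against DMSO.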
# [5] = APR_HepG2_MicrotubuleCSK_24hr: Apredica 24-hour HepG2 Assay for Microtubule CSK Stabilty (AID 2282909); conditions: HepG2 microtubule cytoskeleton imaging, actives raise or lower the signal
# Method in brief: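 HepG2 cells exposed 24 h to compounds at 0.39–200 uM (duplicate, 0.5% v/v DMSO final), then fixed, permeabilized and immunostained for alpha-tubulin with Hoechst 33342. Cytoskeleton imaged at 20x; bidirectional fit versus DMSO baseline.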
# [6] = APR_HepG2_MitoticArrest_24hr: Apredica 24-hour HepG2 Assay for Mitotic Arrest (AID 2282910); conditions: high-content imaging, actives raise or lower the signal
# Method in brief: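 HepG2 cells, 24 h exposure at 0.39-200 uM (10 concentrations, duplicate, 0.5% DMSO). Fixed, stained for phospho-histone H3 with Hoechst; imaged by high-content microscopy, bidirectional fit versus DMSO.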
# [7] = APR_HepG2_MitoMembPot_24hr: Apredica 24-hour HepG2 Assay for Mitochondrial Membrane Potential (AID 2282911); conditions: imaging, actives raise or lower the signal
# Method in brief: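 Cells are dosed for 24 hr across 0.39 to 200 uM with solvent held at 0.5% DMSO. They are then stained with 250 nM MitoTracker Red CMXRos for 30 min, fixed in 3.7% formaldehyde and imaged.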
# [8] = APR_HepG2_MitoMass_24hr: Apredica 24-hour HepG2 Assay for Mitochondrial Mass (AID 2282912); conditions: high-content imaging, actives raise or lower the signal
# Method in brief: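 Human HepG2 liver cells were exposed for 24 hr to compounds at 0.39–200 uM (duplicates, 0.5% v/v DMSO final). They were stained live with 250 nM MitoTracker Red CMXRos for 30 min, fixed in 3.7% formaldehyde, and imaged by HCS fluorescence; signals were fitted bidirectionally against DMSO.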
# [9] = APR_HepG2_p53Act_24hr: Apredica 24-hour HepG2 Assay for p53 Activation (AID 2282913); conditions: high-content imaging, actives raise or lower the signal;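 note: p53 protein immunofluorescence averaged per cell in HepG2 with Hoechst nuclei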
# Method in brief: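 Human HepG2 liver cells; 24 hr cpd treatment, 0.39–200 uM, 0.5% DMSO final. Fixed in 3.7% formaldehyde, permeabilized with 0.5% Triton X-100, stained with anti-p53/Cy5 plus Hoechst 33342. Six images per well at 20x; gain or loss vs DMSO.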
# [10] = APR_HepG2_CellCycleArrest_72hr: Apredica 72-hour HepG2 Assay for Cell Cycle Arrest (AID 2282914); conditions: high-content imaging, actives raise or lower the signal
# Method in brief: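 Read-out is Hoechst-stained nuclear DNA content measured by automated fluorescence imaging (20x, six images per well), fitted in both directions relative to DMSO. Human HepG2 liver cells received 0.39–200 uM compound for 72 hr at 0.5% v/v DMSO.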
# [11] = APR_HepG2_CellLoss_72hr: Apredica 72-hour HepG2 Assay for Cell Loss (AID 2282915); conditions: high-content imaging
# Method in brief: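 HepG2 cells exposed 72 h to compound at 0.39–200 uM (10 concentrations, duplicate) in 0.5% DMSO. Fixed with 3.7% formaldehyde and Hoechst 33342-stained. Imaged at 20x; nuclear count gives cell number, fitted bidirectionally versus DMSO.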
# [12] = APR_HepG2_P-H2AX_72hr: Apredica 72-hour HepG2 Assay for H2AX Phosphorylation (AID 2282916); conditions: imaging, actives raise or lower the signal;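 note: phospho-histone H2A.x immunostain intensity per cell marking DNA damage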
# Method in brief: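 HepG2 human liver cells were exposed for 72 hr to compounds at 0.39–200 uM (10 concentrations, duplicate per plate) in 0.5% v/v DMSO. Fixed, permeabilized cells were immunolabeled for phospho-histone H2A.x with Hoechst 33342 and imaged by HCS fluorescence; bidirectional fit versus DMSO.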
# [13] = APR_HepG2_MitoMembPot_72hr: Apredica 72-hour HepG2 Assay for Mitochondrial Membrane Potential (AID 2282917); conditions: imaging, actives raise or lower the signal
# Method in brief: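 HepG2 cells dosed 72 hr with compound at 0.39–200 uM in duplicate, 0.5% v/v DMSO final. Mitochondria stained with 250 nM MitoTracker Red CMXRos for 30 min before formaldehyde fixation, imaged by high-content fluorescence; bidirectional fit versus DMSO.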
# [14] = APR_HepG2_MitoticArrest_72hr: Apredica 72-hour HepG2 Assay for Mitotic Arrest (AID 2282918); conditions: high-content imaging, actives raise or lower the signal
# Method in brief: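 Read-out is phospho-histone H3 immunofluorescence with Hoechst nuclear segmentation, imaged at 20x. Human HepG2 liver cells received ten concentrations (0.39–200 uM, final DMSO 0.5% v/v) for 72 hr before fixation. Gain or loss of signal was fitted relative to DMSO.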
# [15] = APR_HepG2_MicrotubuleCSK_72hr: Apredica 72-hour HepG2 Assay for Microtubule CSK Stabilty (AID 2282919); conditions: HepG2 microtubule cytoskeleton, high-content imaging, actives raise or lower the signal
# Method in brief: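 HepG2 cells were exposed 72 hr to compound at 0.39–200 uM in duplicate (0.5% DMSO final), then fixed and permeabilized. Alpha-tubulin immunofluorescence was imaged by high-content microscopy, with bidirectional fitting against DMSO and taxol as positive control.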
# [16] = APR_HepG2_P-H2AX_24hr: Apredica 24-hour HepG2 Assay for H2AX Phosphorylation (AID 2282920); conditions: high-content imaging, actives raise or lower the signal
# Method in brief: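 HepG2, 24 hr, cpd 0.39–200 uM (10 conc, duplicate), DMSO 0.5% v/v final. Fix 3.7% formaldehyde, Triton X-100 permeabilize, anti-phospho-H2A.x 1:200 + Hoechst 2 ug/mL. Imaged, bidirectional fit vs DMSO.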
# [17] = APR_HepG2_StressKinase_72hr: Apredica 72-hour HepG2 Assay for Stress Kinase (AID 2282921); conditions: HepG2 stress kinase (phospho-c-Jun) imaging, actives raise or lower the signal
# Method in brief: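 Cells were exposed for 72 h to ten concentrations (0.39–200 uM, duplicate) at 0.5% v/v DMSO final, then fixed with 3.7% formaldehyde, permeabilized and immunostained for phospho-c-Jun (Cy3 secondary) with Hoechst nuclear counterstain.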
# [18] = APR_HepG2_StressKinase_24hr: Apredica 24-hour HepG2 Assay for Stress Kinase (AID 2282922); conditions: HepG2 stress kinase (phospho-c-Jun) imaging, actives raise or lower the signal
# Method in brief: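 HepG2 cells exposed 24 h to 0.39–200 uM compound in duplicate (0.5% v/v DMSO final). Cells fixed in 3.7% formaldehyde, permeabilized and immunostained for phospho-c-Jun; read by high-content fluorescence imaging, fitted bidirectionally against DMSO.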
# [19] = APR_HepG2_p53Act_72hr: Apredica 72-hour HepG2 Assay for p53 Activation (AID 2282923); conditions: high-content imaging, actives raise or lower the signal;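 note: average cellular p53 protein immunofluorescence intensity in HepG2 cells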
# Method in brief: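 Cells were dosed for 72 hr with compounds at 0.39–200 uM in duplicate (final DMSO 0.5% v/v), then fixed in 3.7% formaldehyde, permeabilized with Triton X-100 and immunostained for p53 (Cy5) with Hoechst 33342 nuclear counterstain.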
# [20] = APR_HepG2_MitoMass_72hr: Apredica 72-hour HepG2 Assay for Mitochondrial Mass (AID 2282924); conditions: high-content imaging, actives raise or lower the signal;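 note: MitoTracker Red CMXRos stain intensity per cell imaged as mitochondrial mass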
# Method in brief: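 HepG2 cells dosed 72 hr at 0.39–200 uM (0.5% DMSO), in duplicate. MitoTracker Red CMXRos 250 nM loaded 30 min before formaldehyde fixation; high-content fluorescence imaging, bidirectional fit versus DMSO.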
structure (smiles),measurement,setting,value
COc1ccc(C)cc1N,outcome,[1],inactive
same,outcome,[2],inactive
same,outcome,[3],inactive
same,outcome,[4],inactive
same,outcome,[5],inactive
same,outcome,[6],inactive
same,outcome,[7],inactive
same,outcome,[8],inactive
same,outcome,[9],inactive
same,outcome,[10],inactive
same,outcome,[11],inactive
same,outcome,[12],inactive
same,outcome,[13],inactive
same,outcome,[14],inactive
same,outcome,[15],inactive
same,outcome,[16],inactive
same,outcome,[17],inactive
same,outcome,[18],inactive
same,outcome,[19],inactive
same,outcome,[20],inactive
NC(=O)Cn1c(=O)cc(CCN2CCN(c3nccc4sccc34)CC2)c2ccc(F)cc21,outcome,[1],inactive
same,outcome,[2],inactive
same,outcome,[3],inactive
same,outcome,[4],inactive
same,outcome,[5],inactive
same,outcome,[6],inactive
same,outcome,[7],inactive
same,outcome,[8],inactive
same,outcome,[9],inactive
same,outcome,[10],inactive
same,AC50,[11],82 µM (active)
same,AC50,[12],101 µM (active)
same,outcome,[13],inactive
same,AC50,[14],98.9 µM (active)
same,outcome,[16],inactive
same,outcome,[17],inactive
same,outcome,[18],inactive
same,AC50,[19],101 µM (active)
same,outcome,[20],inactive
CN1CCCC1=O,outcome,[1],inactive
same,outcome,[2],inactive
same,outcome,[3],inactive
same,outcome,[4],inactive
same,outcome,[5],inactive
same,outcome,[6],inactive
same,outcome,[7],inactive
same,outcome,[8],inactive
same,outcome,[9],inactive
same,outcome,[11],inactive
same,outcome,[12],inactive
same,outcome,[13],inactive
same,outcome,[14],inactive
same,outcome,[15],inactive
same,outcome,[16],inactive
same,outcome,[17],inactive
same,outcome,[18],inactive
same,outcome,[19],inactive
same,outcome,[20],inactive
O=C(OCCCCCOC(=O)c1ccccc1)c1ccccc1,outcome,[1],inactive
same,outcome,[2],inactive
same,outcome,[3],inactive
same,outcome,[4],inactive
same,outcome,[5],inactive
same,outcome,[6],inactive
same,outcome,[7],inactive
same,outcome,[8],inactive
same,outcome,[9],inactive
same,AC50,[10],103 µM (active)
same,AC50,[11],100 µM (active)
same,outcome,[12],inactive
same,outcome,[13],inactive
same,outcome,[14],inactive
same,outcome,[16],inactive
same,outcome,[17],inactive
same,outcome,[18],inactive
same,outcome,[19],inactive
same,outcome,[20],inactive
CCCCN(CCCC)CCCC,outcome,[1],inactive
same,outcome,[2],inactive
same,outcome,[3],inactive
same,outcome,[4],inactive
same,outcome,[5],inactive
same,outcome,[6],inactive
same,outcome,[7],inactive
same,outcome,[8],inactive
same,outcome,[9],inactive
same,outcome,[10],inactive
same,outcome,[11],inactive
same,outcome,[12],inactive
same,outcome,[13],inactive
same,outcome,[14],inactive
same,outcome,[16],inactive
same,outcome,[17],inactive
same,outcome,[18],inactive
same,outcome,[20],inactive
O=c1[nH]cc(F)c(=O)[nH]1,outcome,[1],inactive
same,AC50,[2],1.06 µM (active)
same,outcome,[3],inactive
same,outcome,[4],inactive
same,outcome,[5],inactive
same,outcome,[6],inactive
same,outcome,[7],inactive
same,outcome,[8],inactive
same,outcome,[9],inactive
same,AC50,[10],1.52 µM (active)
same,AC50,[11],2.45 µM (active)
same,outcome,[12],inactive
same,outcome,[13],inactive
same,outcome,[14],inactive
same,outcome,[16],inactive
same,outcome,[17],inactive
same,outcome,[18],inactive
same,outcome,[20],inactive
CCCCCCCCCCO,AC50,[1],19.8 µM (active)
same,outcome,[2],inactive
same,outcome,[3],inactive
same,outcome,[4],inactive
same,outcome,[5],inactive
same,outcome,[6],inactive
same,outcome,[7],inactive
same,outcome,[8],inactive
same,outcome,[9],inactive
same,outcome,[10],inactive
same,outcome,[11],inactive
same,outcome,[12],inactive
same,outcome,[13],inactive
same,outcome,[14],inactive
same,outcome,[15],inactive
same,outcome,[16],inactive
same,outcome,[17],inactive
same,outcome,[18],inactive
same,outcome,[20],inactive
